These results are taken from PubChem BioAssay (EPA / NIEHS).

“And” between values parts separate entries of the source, which are not always exact repeats. Identical values can stand only once. A structure can be active in one record and inactive in another. The source made the active and inactive calls. How the source made its calls: active means hit-call score of the fitted dose curve at least 0.9, where 1 is the maximum; inactive means score below 0.9.

A short description of this assay: CCTE_Shafer_MEA_acute_cross_correlation_HWHM: CCTE's Neural Acute Assay for Cross Correlation at Half Width at Half Maximum, Shafer Lab (AID 2284026). On the procedure:
CCTE_Shafer_MEA_acute assay is conducted using Axion Biosystems 48 well microelectrode array (MEA) plates and Maestro recording system. Each well of the MEA plate contains a grid of 16 microelectrodes embedded in the culture surface. Electrically active cells, such as neurons, can be cultured over the electrodes, and electrical activity in these cells can be recorded extracellularly. The spontaneous firing of neurons is captured from each electrode on a microsecond timescale providing both temporally and spatially precise data. […] The CCTE_Shafer_MEA_acute assay uses primary cultures of rat cortical neurons. As these cultures mature over time, neural networks develop functional activity and form cohesive networks in which electrical activity can be highly coordinated. Baseline 40-minute recordings are made on days post-plating 13 or 15, followed by a secondary 40-minute recording after chemical exposure.CCTE_Shafer_MEA_acute_cross_correlation_HWHM is a component of the CCTE_Shafer_MEA_acute assay. It measures the distance along the x-axis (phase lag) from the left half maximum height to the center of the cross-correlogram of action potential firing during a recording in a microelectrode array (MEA) using Axion Biosystems Maestro 768 channel amplifier with the AxIS adaptive spike detector. Smaller values indicate a narrower correlogram (greater synchrony). The recordings before and after chemical treatment are used to calculate a percent change in the half width at half maximum of the cross-correlogram in each well.Data from the assay component CCTE_Shafer_MEA_acute_cross_correlation_HWHM was analyzed into 1 assay endpoint. This assay endpoint, CCTE_Shafer_MEA_acute_cross_correlation_HWHM, was analyzed in the negative analysis fitting direction relative to DMSO as the negative control and baseline of activity. Using a type of functional reporter, gain or loss-of-signal activity can be used to understand electrical activity.
Spontaneous activity in the cortical cultures was recorded using an Axion Biosystems Maestro 768 channel amplifier and Axion Integrated Studios (AxIS) v1.8 (or later) software. The amplifier recorded from all channels simultaneously (gain = 1200 x; sampling rate = 12.5 kHz/channel): raw signals were filtered with a Butterworth band-pass filter (300-5000 Hz), which filters out slower local field potentials leaving only fast potentials, i.e., "spikes", arising from extracellular currents associated with action potentials (Pine 2006; Wheeler and Nam 2011). On-line spike detection of filtered signals was conducted with the AxIS adaptive spike detector, using a threshold of 8x the root mean squared (rms) noise on each channel. Any electrodes with rms noise levels greater than 5 uV were grounded (e.g., no data were recorded). Once grounded, an electrode was grounded for the duration of the experiment. All recordings were conducted at 37 C. Wells were deemed usable if on the day of the exposure >/= 10 electrodes were active (defined as >/= 5 spikes/min). On DIV 13 or 15, a minimum of three wells from one cortical culture preparation were treated with each compound (0.03-40 uM). Prior to recording baseline activity, each mwMEA plate was placed in the Maestro at 37 C and allowed to sit for 20 min while firing rates stabilized. Baseline activity (40 min) was recorded before the addition of each compound. An additional 40 min of spontaneous activity was recorded in the presence of each compound. Changes in network parameters relative to baseline were assessed following compound treatment.
As for `Clc1ccccc1-c1nnc(-c2ccccc2Cl)nn1`, the outcome was inactive.
The same measure, in the same setting: the entry for `CCC(C)Nc1c([N+](=O)[O-])cc(C(C)(C)C)cc1[N+](=O)[O-]` (stereo not given) is “inactive”.
`O=S1OCC2C(CO1)C1(Cl)C(Cl)=C(Cl)C2(Cl)C1(Cl)Cl` (stereo not given): the result was inactive and the AC50 is 19.8 µM (active).
With `CNC(=O)/C=C(\C)OP(=O)(OC)OC`, the molecule was called inactive.
For the molecule `CCC(C)(C)C(=O)OC1=C(c2ccc(Cl)cc2Cl)C(=O)OC12CCCCC2`, the molecule was called inactive and the AC50 is 0.106 µM (active).
In the case of `ClC1C(Cl)C(Cl)C(Cl)C(Cl)C1Cl` (stereo not given), the outcome was inactive.
The same measure, in the same setting: the entry for `O=[N+]([O-])/N=C1\NCCN1Cc1ccc(Cl)nc1` is “inactive”.
On the same count and under the same terms, next, `CNC(=O)CSP(=S)(OC)OC`: “inactive”.
Turning to `C[C@H]1[C@H](c2ccc(Cl)cc2)SC(=O)N1C(=O)NC1CCCCC1`, the AC50 is 23.5 µM (active).
On to `O=C1c2ccccc2C(=O)N1SC(Cl)(Cl)Cl`, for which the result was inactive.
Same read-out and setting: next, `N#CN`: “inactive”.
For `CC(C)OC(=O)Nc1cccc(Cl)c1`, the AC50 is 20 µM (active).
With `N#Cc1c(Cl)c(Cl)c(Cl)c(C#N)c1Cl`, the outcome was inactive.
On the same count and under the same terms, next, `O=S(=O)(O)C(F)(F)C(F)(F)C(F)(F)C(F)(F)C(F)(F)C(F)(F)C(F)(F)C(F)(F)F`: “inactive”.
In the case of `Oc1cc(Cl)ccc1Oc1ccc(Cl)cc1Cl`, the AC50 was 20 µM (active).
On the same count and under the same terms, the figure for `CC(C)N(C(=O)COc1nnc(C(F)(F)F)s1)c1ccc(F)cc1` is 20 µM (active) and 10.9 µM (active).
In the case of `CCCN(CCOc1c(Cl)cc(Cl)cc1Cl)C(=O)n1ccnc1`, the molecule was classed as inactive.
Consider `CC1(C)C(C=C(Cl)Cl)C1C(=O)OC(C#N)c1ccc(F)c(Oc2ccccc2)c1` (stereo not given), for which the AC50 was 15 µM (active) and the molecule was called inactive.
`CCCN(CCC)c1c([N+](=O)[O-])cc(C(F)(F)F)cc1[N+](=O)[O-]`: the molecule was classed as inactive.
Regarding `O=C(O)CCCOc1ccc(Cl)cc1Cl`, the call was inactive.
With `COP(=S)(OC)Oc1ccc(SC)c(C)c1`, the half-maximal activity concentration (AC50) was 31.2 µM (active).
Same read-out and setting: the figure for `CC[C@H](C)[C@H]1O[C@]2(C=C[C@@H]1C)C[C@@H]1C[C@@H](C/C=C(\C)[C@@H](O[C@H]3C[C@H](OC)[C@@H](O[C@H]4C[C@H](OC)[C@@H](O)[C@H](C)O4)[C@H](C)O3)[C@@H](C)/C=C/C=C3\CO[C@@H]4[C@H](O)C(C)=C[C@@H](C(=O)O1)[C@]34O)O2` (tested in a mixture with another compound) is 0.0109 µM (active).

Broadly, the AC50 is the concentration at which the activity in the assay is half-maximal.
